Assay results reported in the supplement of paper PMC11001985.

Compound: C#CCNC(=O)CCSSCCC(=O)NCCc1ccc(C=O)c(C=O)c1
Experiment: lysine labeling ratio R10:1 (500 µM / 50 µM probe), SILAC-ABPP in living cells; higher = lower intrinsic lysine reactivity toward the probe, active = 2 or less
Conditions: HeLa; probe concentrations 500 vs 50 µM
Outline: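 R, given per lysine, is the filtered median high-probe/low-probe MS1 peptide ratio, with the median then taken across forward and reverse replicates. Cells were living SILAC light and heavy HeLa cells in PBS at room temperature, labelled with 50 µM or 500 µM of an alkyne-tagged, disulfide-linked lysine probe. The ceiling applied is 20.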

UniProt O14786, sequence (O14786 whole entry): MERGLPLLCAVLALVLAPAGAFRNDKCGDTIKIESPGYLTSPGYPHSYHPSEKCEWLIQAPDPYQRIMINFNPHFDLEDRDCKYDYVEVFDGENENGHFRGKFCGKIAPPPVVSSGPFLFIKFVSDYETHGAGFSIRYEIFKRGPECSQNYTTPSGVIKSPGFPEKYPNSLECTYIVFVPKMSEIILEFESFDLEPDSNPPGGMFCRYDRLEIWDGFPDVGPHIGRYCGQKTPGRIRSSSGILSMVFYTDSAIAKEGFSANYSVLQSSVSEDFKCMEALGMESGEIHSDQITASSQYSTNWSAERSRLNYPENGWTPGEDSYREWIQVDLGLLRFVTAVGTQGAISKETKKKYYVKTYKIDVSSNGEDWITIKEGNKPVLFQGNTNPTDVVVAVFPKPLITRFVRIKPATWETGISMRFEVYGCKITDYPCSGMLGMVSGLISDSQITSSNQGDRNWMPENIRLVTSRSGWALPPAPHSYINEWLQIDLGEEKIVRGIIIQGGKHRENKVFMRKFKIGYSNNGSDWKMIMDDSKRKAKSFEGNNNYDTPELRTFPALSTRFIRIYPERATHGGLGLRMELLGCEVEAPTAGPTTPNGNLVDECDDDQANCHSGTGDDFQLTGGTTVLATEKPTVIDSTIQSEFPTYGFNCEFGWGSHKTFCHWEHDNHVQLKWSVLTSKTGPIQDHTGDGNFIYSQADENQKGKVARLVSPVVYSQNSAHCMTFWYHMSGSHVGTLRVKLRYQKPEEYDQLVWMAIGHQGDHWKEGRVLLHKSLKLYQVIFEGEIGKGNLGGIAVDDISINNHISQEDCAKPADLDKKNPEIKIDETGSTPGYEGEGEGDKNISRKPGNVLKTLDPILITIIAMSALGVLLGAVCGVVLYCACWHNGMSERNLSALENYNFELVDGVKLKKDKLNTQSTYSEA
UniProt Q15125, sequence (Q15125 whole entry): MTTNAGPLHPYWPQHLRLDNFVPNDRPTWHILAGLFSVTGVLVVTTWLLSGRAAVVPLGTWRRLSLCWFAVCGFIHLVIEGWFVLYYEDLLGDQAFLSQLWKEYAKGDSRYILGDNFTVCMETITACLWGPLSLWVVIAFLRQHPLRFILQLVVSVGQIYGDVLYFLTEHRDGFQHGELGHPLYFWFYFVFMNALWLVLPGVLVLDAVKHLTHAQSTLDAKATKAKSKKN
UniProt P40222, sequence (P40222 whole entry): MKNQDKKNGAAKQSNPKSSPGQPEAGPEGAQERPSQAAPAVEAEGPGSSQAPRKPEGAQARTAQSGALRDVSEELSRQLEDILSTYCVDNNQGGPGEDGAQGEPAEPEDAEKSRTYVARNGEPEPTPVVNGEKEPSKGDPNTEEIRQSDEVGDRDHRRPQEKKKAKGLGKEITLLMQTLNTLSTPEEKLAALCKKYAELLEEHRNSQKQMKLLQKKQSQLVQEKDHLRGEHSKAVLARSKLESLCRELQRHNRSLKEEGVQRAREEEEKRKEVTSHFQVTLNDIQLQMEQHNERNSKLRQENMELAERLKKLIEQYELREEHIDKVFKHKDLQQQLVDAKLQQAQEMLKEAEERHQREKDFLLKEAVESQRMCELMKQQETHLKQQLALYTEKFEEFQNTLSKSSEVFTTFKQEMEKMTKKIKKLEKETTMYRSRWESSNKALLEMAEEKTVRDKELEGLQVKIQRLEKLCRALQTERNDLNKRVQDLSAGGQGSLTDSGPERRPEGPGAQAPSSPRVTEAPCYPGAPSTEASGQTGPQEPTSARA
UniProt O43854, sequence (O43854 whole entry): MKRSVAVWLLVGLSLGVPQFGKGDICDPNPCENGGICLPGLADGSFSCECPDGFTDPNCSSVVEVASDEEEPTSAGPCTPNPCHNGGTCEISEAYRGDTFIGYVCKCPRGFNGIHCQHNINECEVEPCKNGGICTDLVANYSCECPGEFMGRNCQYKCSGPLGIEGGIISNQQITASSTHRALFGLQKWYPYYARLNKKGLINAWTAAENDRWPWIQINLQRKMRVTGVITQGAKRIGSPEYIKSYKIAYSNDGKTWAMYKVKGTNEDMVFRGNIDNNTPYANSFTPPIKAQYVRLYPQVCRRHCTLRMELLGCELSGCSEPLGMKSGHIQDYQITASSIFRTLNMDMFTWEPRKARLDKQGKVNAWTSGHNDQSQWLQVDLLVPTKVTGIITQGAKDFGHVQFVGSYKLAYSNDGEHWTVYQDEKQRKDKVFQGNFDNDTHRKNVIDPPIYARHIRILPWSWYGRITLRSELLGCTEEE
UniProt P07814, sequence (P07814 whole entry): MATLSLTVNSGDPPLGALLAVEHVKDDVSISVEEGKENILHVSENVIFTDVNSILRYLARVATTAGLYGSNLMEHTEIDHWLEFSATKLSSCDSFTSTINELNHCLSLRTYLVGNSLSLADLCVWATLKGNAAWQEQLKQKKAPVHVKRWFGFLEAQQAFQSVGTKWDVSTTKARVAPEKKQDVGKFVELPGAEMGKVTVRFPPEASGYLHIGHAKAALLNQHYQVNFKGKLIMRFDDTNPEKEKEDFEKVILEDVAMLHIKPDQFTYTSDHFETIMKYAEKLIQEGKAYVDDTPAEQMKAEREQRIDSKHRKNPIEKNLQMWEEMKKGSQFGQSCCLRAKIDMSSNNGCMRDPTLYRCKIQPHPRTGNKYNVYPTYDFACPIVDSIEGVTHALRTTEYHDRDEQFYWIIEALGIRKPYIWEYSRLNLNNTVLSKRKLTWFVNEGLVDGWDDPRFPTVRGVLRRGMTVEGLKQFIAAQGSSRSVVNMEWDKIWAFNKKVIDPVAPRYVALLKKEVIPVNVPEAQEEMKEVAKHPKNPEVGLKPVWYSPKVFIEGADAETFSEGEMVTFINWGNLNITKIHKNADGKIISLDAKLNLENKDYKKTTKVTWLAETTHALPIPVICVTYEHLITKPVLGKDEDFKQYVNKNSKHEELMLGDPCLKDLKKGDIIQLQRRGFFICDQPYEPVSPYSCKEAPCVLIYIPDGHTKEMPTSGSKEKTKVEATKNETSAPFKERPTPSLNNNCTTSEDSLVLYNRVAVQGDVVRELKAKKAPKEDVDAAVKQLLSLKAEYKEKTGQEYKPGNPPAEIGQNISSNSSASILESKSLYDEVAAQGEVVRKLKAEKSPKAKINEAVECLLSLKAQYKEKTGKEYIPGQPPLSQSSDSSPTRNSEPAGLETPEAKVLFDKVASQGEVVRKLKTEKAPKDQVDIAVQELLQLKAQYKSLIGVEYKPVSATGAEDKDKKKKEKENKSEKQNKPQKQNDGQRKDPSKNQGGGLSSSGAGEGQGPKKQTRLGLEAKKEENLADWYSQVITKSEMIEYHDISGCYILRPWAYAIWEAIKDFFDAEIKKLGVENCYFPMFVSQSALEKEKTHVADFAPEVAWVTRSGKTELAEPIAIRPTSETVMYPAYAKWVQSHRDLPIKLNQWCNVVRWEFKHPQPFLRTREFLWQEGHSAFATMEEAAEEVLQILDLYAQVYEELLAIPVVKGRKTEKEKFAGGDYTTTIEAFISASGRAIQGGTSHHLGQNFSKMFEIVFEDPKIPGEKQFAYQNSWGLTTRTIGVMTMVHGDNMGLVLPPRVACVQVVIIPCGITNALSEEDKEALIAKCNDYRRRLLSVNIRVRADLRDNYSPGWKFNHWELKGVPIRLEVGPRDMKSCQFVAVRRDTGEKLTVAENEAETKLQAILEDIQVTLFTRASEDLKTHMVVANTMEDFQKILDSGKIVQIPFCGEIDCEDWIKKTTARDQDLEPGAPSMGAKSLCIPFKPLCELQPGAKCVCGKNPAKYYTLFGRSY
UniProt O75054, sequence (O75054 whole entry): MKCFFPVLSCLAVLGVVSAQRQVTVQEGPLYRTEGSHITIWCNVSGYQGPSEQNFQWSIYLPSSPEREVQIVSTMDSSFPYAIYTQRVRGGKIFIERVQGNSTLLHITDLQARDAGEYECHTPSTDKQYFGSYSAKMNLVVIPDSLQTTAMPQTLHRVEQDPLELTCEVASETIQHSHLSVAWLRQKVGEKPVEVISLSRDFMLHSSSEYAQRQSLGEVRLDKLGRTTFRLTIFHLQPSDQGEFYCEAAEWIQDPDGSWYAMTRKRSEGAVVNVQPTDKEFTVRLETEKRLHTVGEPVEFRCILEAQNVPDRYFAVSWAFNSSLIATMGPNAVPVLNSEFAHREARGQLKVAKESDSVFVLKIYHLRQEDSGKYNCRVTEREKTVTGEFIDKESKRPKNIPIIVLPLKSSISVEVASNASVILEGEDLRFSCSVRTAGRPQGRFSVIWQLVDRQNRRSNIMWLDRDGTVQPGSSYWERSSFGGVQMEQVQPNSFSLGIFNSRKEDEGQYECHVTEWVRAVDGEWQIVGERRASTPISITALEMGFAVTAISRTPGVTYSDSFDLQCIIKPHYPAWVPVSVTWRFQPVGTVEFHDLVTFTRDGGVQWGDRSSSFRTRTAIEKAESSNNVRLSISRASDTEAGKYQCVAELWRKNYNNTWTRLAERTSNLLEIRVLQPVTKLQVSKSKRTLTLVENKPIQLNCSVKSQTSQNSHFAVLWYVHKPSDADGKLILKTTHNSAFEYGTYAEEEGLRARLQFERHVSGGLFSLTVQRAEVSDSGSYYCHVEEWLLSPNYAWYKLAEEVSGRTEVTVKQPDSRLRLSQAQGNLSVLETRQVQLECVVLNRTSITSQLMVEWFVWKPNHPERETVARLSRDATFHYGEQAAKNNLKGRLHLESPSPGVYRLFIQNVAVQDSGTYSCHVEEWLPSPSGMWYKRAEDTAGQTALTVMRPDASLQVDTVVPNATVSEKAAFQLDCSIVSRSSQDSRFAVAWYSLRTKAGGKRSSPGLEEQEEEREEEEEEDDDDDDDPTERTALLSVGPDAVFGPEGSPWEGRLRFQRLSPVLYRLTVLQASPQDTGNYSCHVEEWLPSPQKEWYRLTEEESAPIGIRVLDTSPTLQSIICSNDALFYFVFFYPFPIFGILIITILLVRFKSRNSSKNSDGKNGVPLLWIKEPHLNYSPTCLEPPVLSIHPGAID

Row | Target | lysine labeling ratio R10:1
1 | P30462 (lysine site: K210) (UniProt P01889) | 2.33 (inactive)
2 | SLC25A5 (lysine site: K245) (UniProt P05141) | 2.26 (inactive)
3 | EDIL3 (lysine site: K106) (UniProt O43854) | 2.57 (inactive)
4 | UniProt P05787 (lysine site: K304) | 7.25 (inactive)
5 | UniProt P83881 (lysine site: K38) | 1.61 (active)
6 | CHCHD3 (lysine site: K45) (UniProt Q9NX63) | 1.56 (active)
7 | CYR61 (lysine site: K378) (UniProt O00622) | 1.08 (active)
8 | IGSF8 (lysine site: K143) (UniProt Q969P0) | 2.9 (inactive)
9 | RPL22 (lysine site: K80) (UniProt P35268) | 2.72 (inactive)
10 | IGSF3 (lysine site: K191) (UniProt O75054) | 4.16 (inactive)
11 | NRP1 (lysine site: K538) (UniProt O14786) | 2.73 (inactive)
12 | FAT1 (lysine site: K3783) (UniProt Q14517) | 1.6 (active)
13 | LRP1 (lysine site: K2653) (UniProt Q07954) | 1.54 (active)
14 | TXLNA (lysine site: K240) (UniProt P40222) | 1.67 (active)
15 | SPTAN1 (lysine site: K274) (UniProt Q13813) | 2.28 (inactive)
16 | EBP (lysine site: K106) (UniProt Q15125) | 4.19 (inactive)
17 | EPRS (lysine site: K328) (UniProt P07814) | 1.73 (active)
